Reference: PubChem BioAssay (NCI)
About 83,000 compounds went through this panel and 20% of them were active in at least one assay; those are over-represented in the sample as a whole.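 Single-concentration screen, 48 h exposure, 96-well plates. Endpoint: percent growth. Below 10 = active.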 The source made the active and inactive calls.

What follows are compounds tested on HCC-2998 colon (assay: NCI-60 one-dose screen, 48 h (100 = growth as untreated, 0 = no growth, -100 = all killed)). Conditions: 10 µM.
With `COc1ccc2[nH]c(=O)c(CSc3ccc(Nc4nccc(-c5ccc(Cl)cc5)n4)cc3)cc2c1` the growth was 115% (inactive).
`CCOC(=O)C1=C(N)N(c2ccccc2)C2=C(C(=O)CC(C)(C)C2)C1c1ccccc1OC` (configuration not stated) was tested, and the growth was 101% (inactive).
With `COc1cccc2nc(Nc3cccc(NC(=O)c4ccc(CN5CCCN(C)CC5)c(C(F)(F)F)c4)c3)ccc12` the growth was -96.6% (active).
With `COc1cc(C2CC(c3ccc(C)cc3)=Nc3c(N)nc(N)nc3N2)ccc1Oc1nc(Nc2ccc(F)cc2)nc(N(C)C)n1` (configuration not stated) the growth was 29.9% (inactive).
For `CC(=O)Nc1ccc(-c2cn(-c3cccc(C(=O)Nc4ccc(Cl)c(C(F)(F)F)c4)c3)nn2)cn1`, the growth was -36.1% (active).
`Cc1cc(C(F)(F)F)ccc1C(=O)Nc1sc2c(c1C#N)CCC(=O)C2` was tested, and the growth was -10.6% (active).
`COc1ccc(OC)c(/C=N/NC(=O)c2ccc3nc(-c4ccc(Cl)cc4)[nH]c3c2)c1` was tested, and the growth was 85.4% (inactive).
For `CC1=N/C(=C\c2ccc(N(C)C)cc2)C(=O)N1CCc1ccc(S(N)(=O)=O)cc1`, the growth was 97.5% (inactive).
`Cc1ccc(-c2cc(C(=O)N=Nc3c(O)[nH]c4ccc(Br)cc34)c3ccccc3n2)cc1` was tested, and the growth was 45.5% (inactive).
In the case of `COc1ccccc1C(=O)NNC(=O)CSc1nc2c(c(=O)[nH]1)CCCC2`, the growth is reported as 108% (inactive).
With `C=C1CCC2C3(C)COC(c4cccc(F)c4)OC3CCC2(C)C1CC(O)C1=CCOC1=O` (configuration not stated) the growth was 63.1% (inactive).
With `C=C1CCC2C3(C)COC(c4c(F)cccc4F)OC3CCC2(C)C1C/C=C1/C(=O)OCC1O` (configuration not stated) the growth was -65% (active).
`Nc1nnc(-c2c[nH]c3ccc(F)cc23)c(-c2c[nH]c3ncccc23)n1` was tested, and the growth was 97.9% (inactive).
For `CC(=O)NS(=O)(=O)c1ccc(NC(=O)CSC2=NC(c3ccccc3)C(C(C)=O)=C(C)N2)cc1` (configuration not stated), the growth was 108% (inactive).
With `COC1=C[C@@]23CCC(=O)N2CCc2cc4c(cc2[C@H]3[C@H]1OC(=O)C(C)(C)O)OCO4` the growth was 103% (inactive).
For `Nc1nc(-c2ccccc2)cs1`, the growth was 74.6% (inactive).
`COC(=O)c1c(C(=O)OC)c2n(c1C)[C@@H]([C@@H](C)[C@H]1CC[C@H]3[C@@H]4CCC5=CC(=O)CC[C@]5(C)[C@H]4CC[C@]13C)SC2` was tested, and the growth was 45% (inactive).
With `C/C(=N\NC(N)=S)c1ccc(Nc2nc(SC(C)C)nc(-c3ccccc3)c2C#N)cc1` the growth was 59.2% (inactive).
With `COc1ccc(-c2cc(-c3cc(C(=O)c4ccc(Br)cc4)n4ccc(C)cc34)nc(N)c2C#N)cc1` the growth was 103% (inactive).
With `CC(=O)Nc1ccc(-n2cnc3cc(-c4ccc(NS(C)(=O)=O)cc4)ccc32)cc1` the growth was 21.5% (inactive).
For `O=c1cc(-c2ccccc2)oc2cc(OCCCCNCc3ccccc3)cc(O)c12`, the growth was -96.7% (active).
For `C/C(=N\N=C\c1ccc(Cl)c([N+](=O)[O-])c1)c1ccc2c(c1)Nc1ccccc1S2`, the growth was 8.71% (active).
For `N#Cc1c(-c2ccc(Cl)cc2)cc(-c2ccccc2)nc1OCc1ccccc1`, the growth was 95% (inactive).
With `COc1cccc(/C=N/NC(=O)c2ccc3nc(-c4ccc(Cl)cc4)[nH]c3c2)c1O` the growth was -98% (active).
In the case of `COc1ccc(/C(CSc2nnc(-c3c[nH]c4ccccc34)n2-c2ccccc2)=N/O)cc1`, the growth is reported as 42.4% (inactive).

These compounds were tested on KM12 colon in the same assay as above. Conditions: 10 µM.
In the case of `O=S(=O)(Nc1ncccn1)c1ccc(-n2c(-c3ccccc3)nc(-c3ccccc3)c2-c2ccccc2)cc1`, the growth is reported as 88.4% (inactive).
In the case of `COc1ccc(-c2cc(-c3cc(C(=O)c4ccccc4)n4ccc(C)cc34)nc(N)c2C#N)cc1`, the growth is reported as 85.4% (inactive).
`N#Cc1ccc(NC(=O)CSc2ccc(-c3ccc(Br)cc3)nn2)cc1` was tested, and the growth was 76.7% (inactive).
With `CCCn1c(O)c(N=Nc2nc(-c3cc4ccccc4oc3=O)cs2)c2cc(Br)ccc21` the growth was 106% (inactive).
`COc1cc2oc(-c3cccc(C(=O)Nc4ccc(Cl)cc4)c3)cc(=O)c2c(OCCNC(=O)CNC(=O)OC(C)(C)C)c1OC` was tested, and the growth was 48.6% (inactive).
In the case of `CCCCOc1ccc(Nc2nc3ccccc3nc2Nc2ccc(OCCCC)cc2)cc1`, the growth is reported as 86.8% (inactive).
With `COc1cc(NC(=O)CSc2nnc(-c3ccc4nc(-c5ccc(Cl)cc5)[nH]c4c3)o2)cc(OC)c1OC` the growth was 70% (inactive).
`O=C(NO)c1ccc(CNC(=O)[C@H]2Cc3c([nH]c4ccccc34)[C@H](c3ccc(Cl)cc3)N2)cc1` was tested, and the growth was 19.6% (inactive).
For `N#Cc1c(NC(=O)c2ccc(C(F)(F)F)c(Cl)c2)sc2c1CCC(=O)C2`, the growth was -28.4% (active).
With `O=C(Cc1ccc2c(c1)CN(C1CCC(=O)NC1=O)C2=O)NCc1cccc2ccccc12` (configuration not stated) the growth was -7.26% (active).
With `CCOC(=O)CNC(=O)CN(Cc1ccccc1)C(=O)[C@@]1(C)CCC[C@]2(C)[C@H]3C[C@H]4C(C(C)C)=C[C@]3(CC[C@H]21)[C@@H]1C(=O)OC(=O)[C@@H]14` the growth was 53% (inactive).
For `O=C(NCCCCCCCCCC[P+](c1ccccc1)(c1ccccc1)c1ccccc1)c1ccc(-n2nc(-c3ccccc3O)nc2-c2ccccc2O)cc1`, the growth was -27.1% (active).
For `COc1ccc2[nH]c(=O)c(CSc3ccc(Nc4nccc(-c5ccc(Cl)cc5)n4)cc3)cc2c1`, the growth was 102% (inactive).
`CCOC(=O)C1=C(N)N(c2ccccc2)C2=C(C(=O)CC(C)(C)C2)C1c1ccccc1OC` (configuration not stated) was tested, and the growth was 113% (inactive).
In the case of `COc1cccc2nc(Nc3cccc(NC(=O)c4ccc(CN5CCCN(C)CC5)c(C(F)(F)F)c4)c3)ccc12`, the growth is reported as -63.9% (active).
`COc1cc(C2CC(c3ccc(C)cc3)=Nc3c(N)nc(N)nc3N2)ccc1Oc1nc(Nc2ccc(F)cc2)nc(N(C)C)n1` (configuration not stated) was tested, and the growth was 52% (inactive).
With `CC(=O)Nc1ccc(-c2cn(-c3cccc(C(=O)Nc4ccc(Cl)c(C(F)(F)F)c4)c3)nn2)cn1` the growth was -3.58% (active).
In the case of `Cc1cc(C(F)(F)F)ccc1C(=O)Nc1sc2c(c1C#N)CCC(=O)C2`, the growth is reported as -8.98% (active).
In the case of `COc1ccc(OC)c(/C=N/NC(=O)c2ccc3nc(-c4ccc(Cl)cc4)[nH]c3c2)c1`, the growth is reported as 76.7% (inactive).
`CC1=N/C(=C\c2ccc(N(C)C)cc2)C(=O)N1CCc1ccc(S(N)(=O)=O)cc1` was tested, and the growth was 104% (inactive).
In the case of `Cc1ccc(-c2cc(C(=O)N=Nc3c(O)[nH]c4ccc(Br)cc34)c3ccccc3n2)cc1`, the growth is reported as 49.1% (inactive).
For `COc1ccccc1C(=O)NNC(=O)CSc1nc2c(c(=O)[nH]1)CCCC2`, the growth was 94.5% (inactive).
`C=C1CCC2C3(C)COC(c4cccc(F)c4)OC3CCC2(C)C1CC(O)C1=CCOC1=O` (configuration not stated) was tested, and the growth was 59.6% (inactive).
For `C=C1CCC2C3(C)COC(c4c(F)cccc4F)OC3CCC2(C)C1C/C=C1/C(=O)OCC1O` (configuration not stated), the growth was -67.5% (active).
`Nc1nnc(-c2c[nH]c3ccc(F)cc23)c(-c2c[nH]c3ncccc23)n1` was tested, and the growth was 49.5% (inactive).
In the case of `CC(=O)NS(=O)(=O)c1ccc(NC(=O)CSC2=NC(c3ccccc3)C(C(C)=O)=C(C)N2)cc1` (configuration not stated), the growth is reported as 104% (inactive).
In the case of `COC1=C[C@@]23CCC(=O)N2CCc2cc4c(cc2[C@H]3[C@H]1OC(=O)C(C)(C)O)OCO4`, the growth is reported as 101% (inactive).
In the case of `Nc1nc(-c2ccccc2)cs1`, the growth is reported as 43.1% (inactive).
In the case of `COC(=O)c1c(C(=O)OC)c2n(c1C)[C@@H]([C@@H](C)[C@H]1CC[C@H]3[C@@H]4CCC5=CC(=O)CC[C@]5(C)[C@H]4CC[C@]13C)SC2`, the growth is reported as 25.8% (inactive).
In the case of `C/C(=N\NC(N)=S)c1ccc(Nc2nc(SC(C)C)nc(-c3ccccc3)c2C#N)cc1`, the growth is reported as 75.7% (inactive).
In the case of `COc1ccc(-c2cc(-c3cc(C(=O)c4ccc(Br)cc4)n4ccc(C)cc34)nc(N)c2C#N)cc1`, the growth is reported as 82.1% (inactive).
With `CC(=O)Nc1ccc(-n2cnc3cc(-c4ccc(NS(C)(=O)=O)cc4)ccc32)cc1` the growth was 39.8% (inactive).
For `O=c1cc(-c2ccccc2)oc2cc(OCCCCNCc3ccccc3)cc(O)c12`, the growth was 23.8% (inactive).
For `C/C(=N\N=C\c1ccc(Cl)c([N+](=O)[O-])c1)c1ccc2c(c1)Nc1ccccc1S2`, the growth was 29.4% (inactive).
For `N#Cc1c(-c2ccc(Cl)cc2)cc(-c2ccccc2)nc1OCc1ccccc1`, the growth was 82.6% (inactive).
For `COc1cccc(/C=N/NC(=O)c2ccc3nc(-c4ccc(Cl)cc4)[nH]c3c2)c1O`, the growth was -85.2% (active).
In the case of `COc1ccc(/C(CSc2nnc(-c3c[nH]c4ccccc34)n2-c2ccccc2)=N/O)cc1`, the growth is reported as 21.2% (inactive).
